The list is not random: actives were taken first. Their share in the collection is about 2.7%.
EWS-Fli inh: blocks EWS/Fli oncoprotein-driven transcription; A673 NR0B1-luciferase reporter, viability-normalised; inhibition, % at 12.6 µM; 350,000 tested, 0.67% active; AID 651661;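 active = mean inhibition of at least 50% after viability correction, with every replicate also passing that limit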;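 note: firefly luciferase signal divided by Alamar Blue viability fluorescence both relative to DMSO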
PAX8 inh HTS: PAX8 transcriptional activity inhibition. inhibition, % at 12.6 µM. RMG-I TPO-luciferase reporter, SteadyGlo, 24 h. 360,000 tested, 1.2% active;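 active = mean replicate inhibition at least 60% with every replicate also reaching 60%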;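 note: luciferase light reporting Pax8 driven TPO promoter activity; plate controls were median of neutral control wells for no effect and mitoxantrone controls for full effect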
INS-1E GSIS act: GLuc luminescence reporter in INS-1E cells, primary screen for activators of glucose-dependent secretion of insulin | INS-1E GLuc reporter insulin secretion, 2-3 h | activation, % at 16.6 µM | 370,000 tested, 0.61% active;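 active = lowest replicate activation of at least 40%, so every replicate reaches that level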;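 note: 0% = median of neutral control wells and 100% = median of IBMX positive control wells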
Env fusion inh: HIV envelope-mediated fusion inhibition. 360,000 tested, 1.1% active. inhibition, % at 12.3 µM. HeLa-JRFL Env/CEM21 cell fusion, luciferase;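 active = mean replicate inhibition score of at least 50 and every replicate individually at or above 50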;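 note: 0% = plate neutral controls and 100% = maraviroc near 300 nM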
PGC1a acetyl inh: PGC1a acetylation modulation, inhibitor mode; U2OS PGC1a acetylation, AlphaScreen anti-acetyl-lysine; with virally co-expressed GCN5 acetyltransferase; inhibition, % at 15.6 µM; 350,000 tested, 0.17% active; AID 651687;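 active = every replicate shows inhibition of at least 40%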;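 note: 0% = neutral control wells and 100% = positive control wells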
F508del corr: CFTR F508del correction in bronchial cells; CFBE cells, YFP halide quenching; stimulated with forskolin plus potentiator P3; % fluorescence drop versus neutral controls; activity (quench increase), % at 7.58 µM; 350,000 tested, 0.36% active;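 active = mean added fluorescence quench of at least 8% versus neutral control, with both replicates also reaching 8%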;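 note: cells transiently co-express mutant CFTR-F508del with the halide-sensitive YFP; corrector assay measuring rescue of mutant channel to the surface after 24 h compound exposure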
An asterisk follows results filed as active; i = inactive; nt = not tested or not shown; [ ] = remark or other dose.

SMILES	EWS-Fli inh	PAX8 inh HTS	INS-1E GSIS act	Env fusion inh	PGC1a acetyl inh	F508del corr
COc1ccc(S(=O)(=O)N(C)C[C@@H]2Oc3c(NC(=O)c4ccc(-c5nccs5)cc4)cccc3C(=O)N([C@@H](C)CO)C[C@H]2C)cc1	nt	nt	2	nt	nt	nt
CCOCCCNC(=O)/C(C#N)=C/c1ccc(Cl)c([N+](=O)[O-])c1	65*	-3	-24	-36	nt	0
C[C@H](CO)N1C[C@H](C)[C@H](CN(C)Cc2ccc(C(F)(F)F)cc2)OCCCC[C@H](C)Oc2ccc(NC(=O)NC3CCCCC3)cc2C1=O	-18	91*	-21	72*[16.7 µM]	20	-1
CCC(=O)Nc1ccc2c(c1)C(=O)N(C)C[C@@H](OC)[C@H](C)CN(C(=O)CN1CCOCC1)[C@H](C)CO2	12	nt	9	nt	13	-3
O=C1NC[C@H](CCCCN2C[C@H](Cc3ccc(O)cc3)N(Cc3ccccc3)C(=O)C2=O)N(CCc2ccc(O)cc2)C1=O	3	-17	-12	0	nt	-1
Cc1ccc(S(=O)(=O)N(C)C[C@H]2Oc3cc(C4=CCCC4)ccc3S(=O)(=O)N([C@H](C)CO)C[C@H]2C)cc1	11	41	5	60*[16.7 µM]	5	-2
Cc1noc(C)c1NC(=O)N(C)C[C@H]1Oc2ccc(NC(=O)NC3CCCCC3)cc2CC(=O)N([C@H](C)CO)C[C@@H]1C	-9	nt	3	-6[16.7 µM]	2	-3
COc1ccc(NC(=O)N(C)C[C@@H]2OCCCC[C@@H](C)Oc3ccc(NC(=O)Nc4ccccc4)cc3C(=O)N([C@H](C)CO)C[C@H]2C)cc1	-135	11	-25	-7[16.7 µM]	-4	0
C[C@@H]1CN([C@H](C)CO)C(=O)Cc2cc(NC(=O)Cn3cnnn3)ccc2O[C@@H]1CN(C)Cc1ccncc1	-1	8	15	nt	4	-3
CC(C)NC(=O)Nc1ccc2c(c1)C(=O)N([C@H](C)CO)C[C@@H](C)[C@H](CN(C)C(=O)Nc1ccc(C(F)(F)F)cc1)OCCCC[C@H](C)O2	11	-8	9	75*[16.7 µM]	-2	1
CC(C)C[C@@]12C(=O)N(c3cccc(F)c3)C(=O)N1[C@H](c1ccc(Br)cc1)[C@@H]1C(=O)N(C(C)(C)C)C(=O)[C@@H]12	-12	-28	-34	69*	0	1
Cc1nc2ccccc2nc1N1CCCCC1	nt	nt	nt	nt	0	nt
COc1cc2c(O)c3c(c(-c4ccc5c(c4)OCO5)c2cc1OC)C(=O)OC3	nt	nt	nt	63*	0	nt
C/C(=N\Nc1cccc2cccnc12)c1ccccc1O	-11	-59	-2	i	-5	-3
CCN1CCN(CCNC(=O)c2ccc(/C=C3\Sc4ccccc4N(Cc4ccccc4F)C3=O)cc2)CC1	10	0	135	6	-20	2
CCCCCCCCN1C(=O)[C@@H](CC(=O)N2CCCC2)C[C@@]2(C(=O)OC)C1=C[C@H](C1CCCC1)O[C@@H]2C	34	5	112*	19	nt	-2
CCCCN(C)C(=O)C(Cc1ccccc1)NS(=O)(=O)c1ccc2c(c1)CCC(=O)N2 (configuration not stated)	6	-9	4	67*	-18	2
CCOC(=O)[C@@H]1[C@H]2COc3ccccc3[C@@H]2N2C(=O)N(c3cccc(Cl)c3)C(=O)[C@@]12C	9	10	-16	55*	nt	0
Cc1cc(C)c(C#N)c(N2CCN(c3ccccc3)CC2)n1	5	19	-6	-5	49*	1
O=C([C@H]1[C@H](CO)[C@H]2Cn3c(cccc3=O)[C@@H]1N2C(=O)c1ccccn1)N1CCCCC1	-3	nt	-3	20[16.7 µM]	nt	nt
O=C(C[C@@H]1CC[C@@H]2[C@H](COC[C@H](O)CN2C(=O)Nc2cc(Cl)cc(Cl)c2)O1)NCC1CCCCC1	5	17	-21	nt	-8	-4
CO[C@@H]1CN(C)C(=O)c2ccc(NC(=O)C3CC3)cc2OC[C@H](C)N(Cc2cccc(F)c2)C[C@H]1C	4	7	-22	24[16.7 µM]	-3	0
CN1C[C@@H]2[C@@H]3C(=O)N(Cc4ccccc4)C(=O)[C@@H]3[C@](Cc3ccccc3)(C1=O)N2C(=O)c1ccc(C(F)(F)F)cc1	-2	-2	-36	16	1	0
COc1ccc2c3c([nH]c2c1)[C@H](CO)N(C(=O)c1ccccn1)CC31CN(S(C)(=O)=O)C1	1	nt	35	nt	-2	0
